In PubChem BioAssay (NCI):
Compounds without any hit were thinned out: in the full panel of roughly 83,000, 20% have a hit.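 Activity criterion: percent growth below 10, measured after cells in 96-well plates were exposed to a single compound concentration for 48 hours.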 The source made the active and inactive calls.

Legend:
Assay in all cases: NCI-60 one-dose screen, 48 h (100 = growth as untreated, 0 = no growth, -100 = all killed)
Settings in all cases: 10 µM unless noted
SR leukemia = system: SR leukemia
RPMI-8226 leukemia = system: RPMI-8226 leukemia
OVCAR-8 ovarian = system: OVCAR-8 ovarian
OVCAR-5 ovarian = system: OVCAR-5 ovarian
SK-OV-3 ovarian = system: SK-OV-3 ovarian
IGROV1 ovarian = system: IGROV1 ovarian
OVCAR-3 ovarian = system: OVCAR-3 ovarian
HS 578T breast = system: HS 578T breast
NCI/ADR-RES ovarian = system: NCI/ADR-RES ovarian
T-47D breast = system: T-47D breast
BT-549 breast = system: BT-549 breast
MDA-MB-435 melanoma = system: MDA-MB-435 melanoma
SW-620 colon = system: SW-620 colon
MCF7 breast = system: MCF7 breast
HCT-116 colon = system: HCT-116 colon
HCC-2998 colon = system: HCC-2998 colon
KM12 colon = system: KM12 colon
OVCAR-4 ovarian = system: OVCAR-4 ovarian

Row | Structure (SMILES) | growth (SR leukemia) | growth (RPMI-8226 leukemia) | growth (OVCAR-8 ovarian) | growth (OVCAR-5 ovarian) | growth (SK-OV-3 ovarian) | growth (IGROV1 ovarian) | growth (OVCAR-3 ovarian) | growth (HS 578T breast) | growth (NCI/ADR-RES ovarian) | growth (T-47D breast) | growth (BT-549 breast) | growth (MDA-MB-435 melanoma) | growth (SW-620 colon) | growth (MCF7 breast) | growth (HCT-116 colon) | growth (HCC-2998 colon) | growth (KM12 colon) | growth (OVCAR-4 ovarian)
1 | CC1NC(=S)NC(=O)/C1=C/c1cc(=O)oc2c1ccc1ccccc12 (configuration not stated) | 94% (inactive) | 102% (inactive) | 87.5% (inactive) | 105% (inactive) | 94.4% (inactive) | 91.9% (inactive) | 100% (inactive) | 94.4% (inactive) | 92.7% (inactive) | 93.4% (inactive) | 87.7% (inactive) | 105% (inactive) | 95.5% (inactive) | 89.9% (inactive) | 91.8% (inactive) | 105% (inactive) | 99.6% (inactive) | –
2 | C/C(=C(/c1ccccc1)c1ccc(OCC(O)CNCCN2CCOCC2)cc1)c1ccccc1 (configuration not stated) | 0.691% (active) | 20.4% (inactive) | 78.2% (inactive) | 76.2% (inactive) | 95.4% (inactive) | 63.3% (inactive) | 77.9% (inactive) | 70.5% (inactive) | 80.2% (inactive) | 89.3% (inactive) | 105% (inactive) | -63.8% (active) | 49% (inactive) | 44.6% (inactive) | 106% (inactive) | -59.6% (active) | 54.3% (inactive) | –
3 | C[C@]12CCc3nc(Nc4cccc(O)c4)sc3C1=CC[C@@H]1[C@@H]2CC[C@]2(C)/C(=N\NC(N)=S)CC[C@@H]12 | 8.77% (active) | -22.2% (active) | 30.5% (inactive) | 58.8% (inactive) | 29.9% (inactive) | -35.5% (active) | -54% (active) | -0.0546% (active) | 47.8% (inactive) | 19.5% (inactive) | 7.62% (active) | 5.53% (active) | -50% (active) | -39.3% (active) | -61.8% (active) | 65.3% (inactive) | 13.5% (inactive) | –
4 | Cc1cc2nc(-c3ccccc3)c(-c3ccccc3)nc2cc1C | 76.9% (inactive) | 88.1% (inactive) | 108% (inactive) | 115% (inactive) | 108% (inactive) | 112% (inactive) | 113% (inactive) | 118% (inactive) | 93.1% (inactive) | 86.5% (inactive) | 97.5% (inactive) | 93% (inactive) | 99% (inactive) | 88.9% (inactive) | 91.4% (inactive) | 104% (inactive) | 104% (inactive) | –
5 | COC(=O)C(c1ccccc1)C(CC(=O)c1ccccc1)c1ccccc1 (configuration not stated) | 87.5% (inactive) | 71.1% (inactive) | 102% (inactive) | 93.3% (inactive) | 31.8% (inactive) | 83.3% (inactive) | 81.3% (inactive) | 102% (inactive) | 83.5% (inactive) | 76.2% (inactive) | 108% (inactive) | 88.8% (inactive) | 104% (inactive) | 99.5% (inactive) | 88.8% (inactive) | 96.1% (inactive) | 91.5% (inactive) | –
6 | C=C1C(=O)O[C@H]2[C@H]1CC/C(CNC(=O)/C=C/c1ccc(Br)cc1)=C\CC[C@@]1(C)O[C@@H]21 | 0.986% (active) | -33.7% (active) | 2.52% (active) | -51.4% (active) | 46.6% (inactive) | -27.9% (active) | -91.4% (active) | -7.13% (active) | 38.5% (inactive) | -41.3% (active) | -59.7% (active) | -47.8% (active) | -78.5% (active) | -66.7% (active) | -81.4% (active) | -92.6% (active) | 36.4% (inactive) | –
7 | O=C(Cc1ccc(/C=C/C(=O)c2ncc[nH]2)cc1)Nc1ccc(C(F)(F)F)cc1 | 0.627% (active) | -38.2% (active) | -2.81% (active) | 78.9% (inactive) | 73.3% (inactive) | 23.7% (inactive) | 1.88% (active) | 36.1% (inactive) | 60.3% (inactive) | 29.2% (inactive) | 44% (inactive) | -1.95% (active) | -16.1% (active) | 10.3% (inactive) | – | 59.3% (inactive) | -41.3% (active) | –
8 | CC(N)C(=O)NNc1n[nH]c(=S)n1N (configuration not stated) | 103% (inactive) | 104% (inactive) | 100% (inactive) | 92.9% (inactive) | 109% (inactive) | 98.8% (inactive) | 97.6% (inactive) | 88.2% (inactive) | 99.9% (inactive) | 98.6% (inactive) | 87.1% (inactive) | 96.1% (inactive) | 93.1% (inactive) | 93.7% (inactive) | 103% (inactive) | 102% (inactive) | 102% (inactive) | –
9 | CC(=O)OCC(=O)C1(O)C(C)CC2C3C=C(C)C4=Cc5c(cnn5-c5ccccc5)CC4(C)C3C(O)CC21C (configuration not stated) | 2.76% (active) | -18.3% (active) | 44.9% (inactive) | 25.3% (inactive) | 43.1% (inactive) | – | 11.5% (inactive) | – | 35% (inactive) | – | 21.5% (inactive) | 33.7% (inactive) | -30% (active) | 12.8% (inactive) | 3.77% (active) | 13.5% (inactive) | -28.7% (active) | 43.2% (inactive)
10 | CCCCCCCCCCCCCCCC(=O)OC[C@@]1(O)C[C@@]23CC[C@@H]4C(C)(C)CCC[C@@]4(C)[C@@H]2CC[C@H]1C3 | 22.9% (inactive) | 81.9% (inactive) | 92.3% (inactive) | 108% (inactive) | 113% (inactive) | 107% (inactive) | 103% (inactive) | 98.9% (inactive) | 102% (inactive) | 83.5% (inactive) | 86.7% (inactive) | 107% (inactive) | 108% (inactive) | 60.5% (inactive) | -79.1% (active) | 118% (inactive) | 111% (inactive) | –
11 | CC(c1ccccc1)n1ccnc1CO (configuration not stated) | 104% (inactive) | 95.6% (inactive) | 112% (inactive) | 104% (inactive) | 96.8% (inactive) | 94.2% (inactive) | 115% (inactive) | 92.1% (inactive) | 99.8% (inactive) | 104% (inactive) | 113% (inactive) | 98.4% (inactive) | 97.8% (inactive) | 97.3% (inactive) | 104% (inactive) | 90.6% (inactive) | 109% (inactive) | –
12 | CCCCCCc1nc2nc(Cl)c(Cl)nc2[nH]1 | 62.9% (inactive) | 28.2% (inactive) | 71.9% (inactive) | 97.4% (inactive) | 92% (inactive) | 57.7% (inactive) | 40.2% (inactive) | 76.4% (inactive) | 66.7% (inactive) | 22.7% (inactive) | 66.5% (inactive) | 61.9% (inactive) | 87.6% (inactive) | 64.4% (inactive) | 57.1% (inactive) | 61.3% (inactive) | 47.6% (inactive) | –
13 | CCCCN(CCCC)CCc1c(C)cc(C)c(CCN(CCCC)CCCC)c1O | 25.8% (inactive) | 1.92% (active) | 47.5% (inactive) | 45.6% (inactive) | 25.5% (inactive) | 32.9% (inactive) | 14.7% (inactive) | 58.3% (inactive) | 75.7% (inactive) | – | 43.3% (inactive) | 17.1% (inactive) | 24.1% (inactive) | 12.8% (inactive) | 6.6% (active) | 19.6% (inactive) | 41.4% (inactive) | –
